Structures can show the parent of a compound that is named as a salt.
Test system: Vero E6 infected with SARS-CoV-2
Assay: inhibition of SARS-CoV-2 cytopathic effect; higher = more antiviral protection, active = above 15
Details: 48 h

Measured: inhibition of SARS-CoV-2 cytopathic effect

O=C(CC1NCCCC1O)Cn1cnc2cc(Br)c(Cl)cc2c1=O (stereo not given) [halofuginone]
inactive: 1 nM -3.21% | 8.33 nM -1.77% | 100 nM -2.82% | 833.33 nM 12.3% | 10000 nM -13.9%

Nc1ccc(S(=O)(=O)NC(=O)c2ccccc2)cc1 [sulfabenzamide]
inactive: 1 nM -2.34% | 8.33 nM -0.25% | 100 nM -1.3% | 833.33 nM -0.48% | 10000 nM -0.81%

CC(=O)c1ccc2c(c1)N(CCCN1CCN(CCO)CC1)c1ccccc1S2 [acetophenazine]
inactive: 1 nM 1.65% | 8.33 nM 1.77% | 100 nM 2.3% | 833.33 nM 2.47% | 10000 nM 2.15%

C=CC(=O)Nc1cccc(Nc2nc(Nc3ccc(Oc4ccnc(C(=O)NC)c4)cc3)ncc2F)c1
inactive: 1 nM -1.65% | 8.33 nM 1.5% | 100 nM 0.39% | 833.33 nM -1.84% | 10000 nM 9.86%

Cc1nc2ccc(NC(=O)Nc3ccnc4cccnc34)cc2o1
inactive: 1 nM 0.35% | 8.33 nM 0.06% | 100 nM 2.76% | 833.33 nM -0.56% | 10000 nM -0.97%

CS(=O)(=O)c1ccc(-c2nnc(/C=C/c3nnc(-c4ccc(C#N)cc4)o3)n2-c2ccccc2Cl)nc1
inactive: 1 nM 0.69% | 8.33 nM 0.31% | 100 nM -0.3% | 833.33 nM -2.5% | 10000 nM 2.17%

CCCC(=O)C1CCN(c2ncnc3c2CN(C(=O)c2ccc(-c4ccccc4)cc2)CC3)CC1
inactive: 1 nM -1.91% | 8.33 nM -1.68% | 100 nM 2.34% | 833.33 nM -0.3% | 10000 nM -1.38%

CC(C(=O)O)c1ccc2c(c1)Cc1ccccc1-2 (stereo not given) [cicloprofen]
inactive: 1 nM 1% | 8.33 nM 0.42% | 100 nM 2.68% | 833.33 nM 1.95% | 10000 nM 4.16%

COc1cc(N)c(Cl)cc1C(=O)NC1CCN(Cc2ccccc2)CC1 [clebopride]
inactive: 1 nM -1.61% | 8.33 nM -0.47% | 100 nM -0.47% | 833.33 nM 6.56% | 10000 nM 0.26%

CC(C)N(CCC(=O)c1ccc2ccccc2c1)Cc1ccccc1
inactive: 1 nM 0.32% | 8.33 nM -1.41% | 100 nM 1.13% | 833.33 nM 3.16% | 10000 nM 3.92%

COc1ccc(C(=O)Nc2c(Cl)cncc2Cl)cc1OC1CCCC1 [piclamilast]
inactive: 1 nM -1.88% | 8.33 nM -0.22% | 100 nM 0.16% | 833.33 nM -2.24% | 10000 nM -0.91%

C/C=C/c1cc(OC)c(OC)cc1OC [alpha-asarone]
inactive: 1 nM 0.99% | 8.33 nM 0.62% | 100 nM -3.56% | 833.33 nM -3.9% | 10000 nM -0.33%

COC(=O)C[C@](O)(CCC(C)(C)O)C(=O)O[C@@H]1C(OC)=C[C@]23CCCN2CCc2cc4c(cc2[C@H]13)OCO4 [harringtonine]
inactive: 1 nM 1.51% | 8.33 nM 0.45% | 100 nM -10.7% | 10000 nM -9.74%
active: 833.33 nM 19.9%

CC(=O)CC(c1ccccc1)c1c(O)c2ccccc2oc1=O (stereo not given) [warfarin]
inactive: 1 nM -10.1% | 8.33 nM -9.65% | 100 nM -9.92% | 833.33 nM -10.1% | 10000 nM -14.2%

CC(SC(=O)c1cccs1)C(=O)NCC(=O)O (stereo not given) [stepronin]
inactive: 1 nM 2.01% | 8.33 nM -0.48% | 100 nM 1.48% | 833.33 nM 0.5% | 10000 nM -1.74%

NC(=O)CN1CCCC1=O [piracetam]
inactive: 1 nM 0.23% | 8.33 nM -1.52% | 100 nM 3.28% | 833.33 nM -1.35% | 10000 nM -0.57%

Cc1ncc(COP(=O)([O-])[O-])c(CN(CCN(CC(=O)O)Cc2c(COP(=O)([O-])O)cnc(C)c2O)CC(=O)O)c1O.[Mn].[Na+].[Na+].[Na+] [Mangafodipir (trisodium)]
inactive: 1 nM -2.31% | 8.33 nM -3.12% | 100 nM -2.65% | 833.33 nM -1.43% | 10000 nM -3.61%

CN[C@@H]1[C@H](O[C@H]2[C@H](O[C@H]3[C@H](O)[C@@H](O)[C@H](N=C(N)N)[C@@H](O)[C@@H]3N=C(N)N)O[C@@H](C)[C@]2(O)C=O)O[C@@H](CO)[C@H](O)[C@H]1O [STREPTOMYCIN SULFATE [5mM; 10% aq DMSO + 5mM ethanolamine]]
inactive: 1 nM -0.46% | 8.33 nM -1.64% | 100 nM -0.12% | 833.33 nM 1.53% | 10000 nM 0.2%

O=C(Nc1c(-c2cccs2)nc2ccccn12)c1ccc(Cl)cc1
inactive: 1 nM 1.67% | 8.33 nM -0.43% | 100 nM -1.06% | 833.33 nM 1.78% | 10000 nM 9.03%

CCCCCCCCCCC(C)(C)C(=O)Nc1c(OC)cc(OC)cc1OC
inactive: 1 nM 0.52% | 8.33 nM 6.1% | 100 nM 5.14% | 833.33 nM 0.51% | 10000 nM 0.93%

CO[C@]12C[C@@H](COC(=O)c3cncc(Br)c3)CN(C)[C@@H]1Cc1cn(C)c3cccc2c13 [nicergoline]
inactive: 1 nM 0.73% | 8.33 nM -1.36% | 100 nM -1.54% | 833.33 nM 0.48% | 10000 nM -0.35%

N=C1CCCN1Cc1[nH]c(=O)[nH]c(=O)c1Cl [tipiracil]
inactive: 1 nM 2.52% | 8.33 nM 2.02% | 100 nM 0.58% | 833.33 nM -1.37% | 10000 nM 2.84%

NCCc1ccc(O)c(O)c1 [dopamine]
inactive: 1 nM -0.56% | 8.33 nM 0.74% | 100 nM -0.35% | 833.33 nM 0.38% | 10000 nM 0.14%

CN[C@@H](C)C(=O)N[C@H](C(=O)N1CCC[C@H]1C(=O)N[C@H]1c2ccccc2C[C@H]1OCC#CC#CCO[C@@H]1Cc2ccccc2[C@@H]1NC(=O)[C@@H]1CCCN1C(=O)[C@@H](NC(=O)[C@H](C)NC)C1CCCCC1)C1CCCCC1
inactive: 1 nM 0.65% | 8.33 nM 4.06% | 100 nM 1.35% | 833.33 nM -6.56% | 10000 nM -3.86%

O=c1[nH]cnc2c1cnn2[C@@H]1O[C@H](CO)[C@@H](O)[C@H]1O [allopurinol-riboside]
inactive: 1 nM 0.99% | 8.33 nM 0.92% | 100 nM 2.88% | 833.33 nM 0.52% | 10000 nM 1.75%

CC1Nc2ccc(Cl)cc2S(=O)(=O)N1 (stereo not given)
inactive: 1 nM 0.09% | 8.33 nM 1.51% | 100 nM -2.37% | 833.33 nM 1.75% | 10000 nM 2.76%

COC(=O)C1=CO[C@@H](O)[C@@H]2C(CO)=CC[C@H]12 [genipin]
inactive: 1 nM -1.26% | 8.33 nM 1% | 100 nM 0.94% | 833.33 nM -0.49% | 10000 nM -0.89%

C=CC(=O)Nc1cccc(Oc2nc(Nc3ccc(N4CCN(C)CC4)cc3)ncc2Cl)c1
inactive: 1 nM -1.99% | 8.33 nM 1.76% | 100 nM -2.31% | 833.33 nM -12.8% | 10000 nM -1.76%

COc1cc(N)c(Cl)cc1C(=O)N[C@@H]1CCN(CCCOc2ccc(F)cc2)C[C@@H]1OC (racemic) [cisapride]
inactive: 1 nM -0.68% | 8.33 nM -0.92% | 100 nM 1.02% | 833.33 nM 2.56% | 10000 nM -4.6%

CC(=O)O[C@H]1CC[C@@]2(C)C(=CC[C@@H]3[C@@H]2CC[C@]2(C)C(=O)CC[C@@H]32)C1 [prasterone-acetate]
inactive: 1 nM -0.78% | 8.33 nM 2.86% | 100 nM 3.18% | 833.33 nM 4.82% | 10000 nM -2.88%

CCOc1cc2ncc(C#N)c(Nc3ccc(F)c(Cl)c3)c2cc1NC(=O)/C=C/CN(C)C [pelitinib]
inactive: 1 nM -2.05% | 8.33 nM -5.13% | 100 nM -7.91% | 833.33 nM -5.27% | 10000 nM 2.95%

C[N+](C)(C)CC[N+]1(C)Cc2c(Cl)c(Cl)c(Cl)c(Cl)c2C1 [chlorisondamine-diiodide]
inactive: 1 nM 0.2% | 8.33 nM -3.86% | 100 nM -0.88% | 833.33 nM 1.41% | 10000 nM -1.63%

Cc1ccc(C(=O)Nc2ccc(CN3CCN(C)CC3)c(C(F)(F)F)c2)cc1C#Cc1cnc2[nH]ncc2c1
inactive: 1 nM 1.62% | 8.33 nM 6.08% | 100 nM 4.44% | 833.33 nM -8.47% | 10000 nM -20.9%

CCCCCCCCCCCCCCCC(=O)OC[C@H](O)[C@H]1OC(=O)C(O)=C1O [L-ascorbyl-6-palmitate]
inactive: 1 nM 2.02% | 8.33 nM 0.04% | 100 nM 0.01% | 833.33 nM 0.96% | 10000 nM -0.63%

Cc1ccc(NC(=O)c2ccc(CN3CCN(C)CC3)cc2)cc1Nc1nccc(-c2cccnc2)n1 [imatinib]
inactive: 1 nM 2.28% | 8.33 nM 1.75% | 100 nM 5.42% | 833.33 nM 7.15%
active: 10000 nM 20.1%

CCOC(=O)C1=CCCC[C@H]1S(=O)(=O)Nc1ccc(F)cc1Cl [resatorvid]
inactive: 1 nM 1.61% | 8.33 nM 1.54% | 100 nM 3.21% | 833.33 nM 0.29% | 10000 nM -0.49%

Cn1cc(-c2ccc(S(=O)(=O)n3ccc(/C=C/C(=O)Nc4ccccc4N)c3)cc2)cn1
inactive: 1 nM -0.95% | 8.33 nM 1.05% | 100 nM -0.51% | 833.33 nM -4.65% | 10000 nM -1.31%

OC[C@H]1O[C@@H](Oc2cc(O)cc(/C=C/c3ccc(O)cc3)c2)[C@H](O)[C@@H](O)[C@@H]1O [polydatin]
inactive: 1 nM -1.01% | 8.33 nM -1.06% | 100 nM 1.77% | 833.33 nM 9.49% | 10000 nM 2.31%

From the supplement of paper PMC13380429
